# Data published in the supplement of paper PMC4840960.
# ± gives the standard deviation of the averaged measurements.
# What was measured:
# [1] = system: E18 rat cortical neuron-glia co-culture; assay: fiber score / MBP score (myelination specific beyond OL differentiation) (ratio); higher = more myelination-specific MBP alignment; conditions: treatment time: 8 days (DIV5-DIV13)
# How it was run: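 Fiber score divided by MBP score is the read-out; fiber score is continuous MBP fiber length per Olig2+ nucleus, and MBP score is thresholded MBP area × intensity per Olig2+ nucleus. Primary E18 rat cortical co-cultures were dissociated with papain and seeded at 20,000 cells/well on poly-d-lysine/laminin 96-well plates. Library compounds at 1 or 5 µM were given in myelination medium from DIV5 to DIV13, after which cells were fixed in 4 % paraformaldehyde, immunostained for MBP and Olig2 with DAPI, and imaged in four 10X fields per well in duplicate wells.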
# [2] = system: E18 rat cortical neuron-glia co-culture; assay: myelination (MBP fiber length per Olig2+ nucleus), % of 1 µM DAPT response (DMSO = 0) (% of DAPT); higher = more myelination, active = 50 or more; conditions: treatment time: 8 days (DIV5-DIV13)
# How it was run: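 Four 10X fields in each of duplicate wells were analysed after cultures were fixed in 4 % paraformaldehyde and immunostained for MBP and Olig2, with DAPI as the nuclear counterstain. The cultures were papain-dissociated primary E18 rat cortical co-cultures at 20,000 cells/well on poly-d-lysine/laminin 96-well plates, dosed with library compounds at 1 or 5 µM in myelination medium from DIV5 to DIV13. The myelination readout was continuous straight MBP fiber length per Olig2+ nucleus, with 0.1 % DMSO set to 0 and a 1 µM positive control set to 100.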
Structure (SMILES),fiber score / MBP score ([1]; 1 µM),fiber score / MBP score ([1]; 5 µM),myelination ([2]; 1 µM),myelination ([2]; 5 µM)
CO[C@H]1/C=C/O[C@@]2(C)Oc3c(C)c(O)c4c(O)c(c(/C=N/N5CCN(C)CC5)c(O)c4c3C2=O)NC(=O)/C(C)=C\C=C\[C@H](C)[C@H](O)[C@@H](C)[C@@H](O)[C@@H](C)[C@H](OC(C)=O)[C@@H]1C [Rifampicin],0.964,0.704,12.6 (inactive),-2.96 (inactive)
COc1ccc(C2CNC(=O)C2)cc1OC1CCCC1 (stereo not given) [Rolipram],0.626,0.618,-51.4 (inactive),-53.6 (inactive)
C/C(=C\C(=O)OCCCCCCCCC(=O)O)C[C@@H]1OC[C@H](C[C@@H]2O[C@H]2[C@@H](C)[C@H](C)O)[C@@H](O)[C@H]1O [Mupirocin],0.423,0.41,-12.7 (inactive),-11.7 (inactive)
CCN(CC)CC#CCOC(=O)C(O)(c1ccccc1)C1CCCCC1 (stereo not given) [Oxybutynin],0.964,0.547,9.59 (inactive),-5.69 (inactive)
c1ccc2c(CC3=NCCN3)cccc2c1 [Naphazoline],1.1,1.06,13.7 (inactive),14 (inactive)
CC(C)(C)NCC(O)c1ccc(O)c(CO)c1 (stereo not given) [Albuterol],0.654,0.789,-29.6 (inactive),-17.3 (inactive)
NS(=O)(=O)c1cc2c(cc1C(F)(F)F)NC(Cc1ccccc1)NS2(=O)=O (stereo not given) [Bendroflumethiazide],0.474,0.559,-24.6 (inactive),-27.7 (inactive)
CC1=C(/C=C/C(C)=C/C=C/C(C)=C\C(=O)O)C(C)(C)CCC1 [Isotretinoin],0.294,0.414,-16.1 (inactive),-11.8 (inactive)
CC(=O)[C@@]1(O)CC[C@H]2[C@@H]3C[C@H](C)C4=CC(=O)C=C[C@]4(C)[C@@]3(F)[C@@H](O)C[C@@]21C [Fluorometholone],0.809,0.856,-5.67 (inactive),2.04 (inactive)
CC(C)(C)NC(=O)[C@H]1CC[C@H]2[C@@H]3CC[C@H]4NC(=O)C=C[C@]4(C)[C@H]3CC[C@]12C [Finasteride],0.7,0.898,-19.1 (inactive),-10.7 (inactive)
COc1ccccc1N1CCN(CC(O)COc2cccc3ccccc23)CC1 (stereo not given) [Naftopidil],0.655,0.695,-33.5 (inactive),15 (inactive)
CN1CCN(CCCN2c3ccccc3Sc3ccc(C(F)(F)F)cc32)CC1 [Trifluoperazine],0.177,–,-80.1 (inactive),–
C[C@@](Cc1ccc(O)c(O)c1)(NN)C(=O)O [Carbidopa],0.917,0.776,-3.67 (inactive),-7.64 (inactive)
CN1CCN(C2=Nc3cc(Cl)ccc3Nc3ccccc32)CC1 [Clozapine],0.395,–,-14.8 (inactive),–
CNS(=O)(=O)Cc1ccc2[nH]cc(CCN(C)C)c2c1 [Sumatriptan],0.873,0.861,-5.51 (inactive),-5.9 (inactive)
C=CCc1ccc(O)c(-c2ccc(O)c(CC=C)c2)c1 [Honokiol],0.744,–,-2.87 (inactive),–
COc1cc2c(cc1OC)C(=O)C(CC1CCN(Cc3ccccc3)CC1)C2 (stereo not given) [Donepezil],0.462,0.277,-20.8 (inactive),-26.1 (inactive)
CN(C/C=C/C#CC(C)(C)C)Cc1cccc2ccccc12 [Terbinafine],0.788,–,-6.59 (inactive),–
NNCCc1ccccc1 [Phenelzine],0.849 ± 0.21,–,-25.5 (inactive),–
CCn1cc(C(=O)O)c(=O)c2cc(F)c(N3CCN(C)CC3)cc21 [Pefloxacin],1,0.8,-8.57 (inactive),-12.3 (inactive)
